Measurements reported in PubChem BioAssay (Tox21).
Several values for one entry are separate records, joined by “and”; a condition that tells them apart may be missing. Equal entries are not always repeated. Results filed as inconclusive are left out. Some compounds were tested as several samples or in several runs, with calls that do not always agree. Activity calls are given as the source filed them. Calls follow the shape of the dose curve; as a rule, active = well fitted curve in the direction sought with a large enough effect in the repeat runs; inconclusive = weak or mixed curves; inactive = no such curve, though single readings can be large; an effect the other way counts as inactive or inconclusive.

Columns and labels:
[1] = qHTS RealTime-Glo MT Cell Viability Assay in HEK293 cells - 40 hour (AID 1224874); details: RealTime-Glo luminescence; max response: hits give low values; also: nearly all actives have a fitted effect of over 50% in size; also: potency is read from the fitted curve at half-maximal effect
In short: (§1)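 Luminescence, which tracks viable cell number through reduction of the prosubstrate to a NanoLuc substrate, was read over continuous 37 C culture. Cells (600/well) were premixed with reagent and rested 5 h before 23 nL of compound in DMSO was pinned.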

[2] = A CellTox Green Cytotoxicity Assay to monitor cytotoxicity in HEK293 cells - 24 hour (AID 1224875); also: series mostly up to about 77 µM; nearly all actives have a fitted effect of over 45% in size
In short: (§2)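 Fluorescence from a DNA-binding dye excluded by viable cells was measured repeatedly in the same HEK293 wells (600 cells/well) during continuous compound exposure at 37 C. Each assay gives one read point: 0, 8, 16, 24, 32 or 40 h.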

[3] = A CellTox Green Cytotoxicity Assay to monitor cytotoxicity in HepG2 cells - 16 hour (AID 1224876); also: nearly all actives have a fitted effect of over 45% in size
In short: (§3)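 Real-time cytotoxicity: fluorescence of a cell-impermeant cyanine dye binding DNA of dead HepG2 cells, measured repeatedly (0–40 h) during compound exposure at 37 C. Cells seeded 600/well with reagent, dosed after 5 h.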

[4] = A CellTox Green Cytotoxicity Assay to monitor cytotoxicity in HepG2 cells - 24 hour (AID 1224878); also: nearly all actives have a fitted effect of over 45% in size
In short: as §3

[5] = A CellTox Green Cytotoxicity Assay to monitor cytotoxicity in HepG2 cells - 40 hour (AID 1224879); also: nearly all actives have a fitted effect of over 40% in size
In short: as §3

[6] = qHTS RealTime-Glo MT Cell Viability Assay in HEK293 cells - 0 hour (AID 1224880); also: top concentration of the series differs between compounds; nearly all actives have a fitted effect of over 45% in size
In short: as §1

[7] = A CellTox Green Cytotoxicity Assay to monitor cytotoxicity in HEK293 cells - 32 hour (AID 1224881); also: nearly all actives have a fitted effect of over 40% in size
In short: as §2

[8] = A CellTox Green Cytotoxicity Assay to monitor cytotoxicity in HepG2 cells - 0 hour (AID 1224882); also: nearly all actives have a fitted effect of over 35% in size
In short: as §3

[9] = A CellTox Green Cytotoxicity Assay to monitor cytotoxicity in HepG2 cells - 32 hour (AID 1224883); also: nearly all actives have a fitted effect of over 50% in size
In short: as §3

[10] = A CellTox Green Cytotoxicity Assay to monitor cytotoxicity in HEK293 cells - 8 hour (AID 1224884); also: nearly all actives have a fitted effect of over 35% in size
In short: as §2

[11] = qHTS RealTime-Glo MT Cell Viability Assay in HepG2 cells - 16 hour (AID 1224885); also: nearly all actives have a fitted effect of over 50% in size
In short: (§4)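 Viability was tracked continuously by NanoLuc luminescence from prosubstrate reduced by living HepG2 cells, at successive time points over 40 h of compound exposure. Cells with reagent were preincubated 5 h at 37 °C before compound addition.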

[12] = qHTS RealTime-Glo MT Cell Viability Assay in HEK293 cells - 24 hour (AID 1224886); also: top concentration of the series differs between compounds; nearly all actives have a fitted effect of over 50% in size
In short: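 Viability tracked continuously by luminescence as live cells reduce a prosubstrate for NanoLuc; HEK293 cells preincubated 5 h, compound-treated at 37 C, and read at 0, 8, 16, 24, 32 and 40 h.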

[13] = qHTS RealTime-Glo MT Cell Viability Assay in HEK293 cells - 8 hour (AID 1224887)
In short: as §1

[14] = qHTS RealTime-Glo MT Cell Viability Assay in HepG2 cells - 0 hour (AID 1224889); also: nearly all actives have a fitted effect of over 50% in size
In short: as §4

[15] = A CellTox Green Cytotoxicity Assay to monitor cytotoxicity in HepG2 cells - 8 hour (AID 1224890); also: nearly all actives have a fitted effect of over 45% in size
In short: as §3

[16] = qHTS assay to identify small molecule antagonists of the estrogen receptor alpha (ER-alpha) signaling pathway using the BG1 cell line in the presence of 0.1 nM 17-beta-estradiol - cell viability counter screen (AID 1259241); also: nearly all actives have a fitted effect of over 40% in size
In short: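 VM7Luc4E2, 4,000 cells/well, phenol red-free medium + 10% charcoal-stripped FBS; 24 hr plating; cpd + 0.1 nM E2 final, 22 hr 37C/5% CO2; CellTiter-Fluor 30 min, fluorescence.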

[17] = qHTS RealTime-Glo MT Cell Viability Assay in HepG2 cells - 32 hour (AID 1224877); also: nearly all actives have a fitted effect of over 55% in size
In short: as §4

[18] = A CellTox Green Cytotoxicity Assay to monitor cytotoxicity in HEK293 cells - 16 hour (AID 1224888); also: nearly all actives have a fitted effect of over 35% in size
In short: as §2

[19] = qHTS assay to identify small molecule antagonists of the androgen receptor (AR) signaling pathway using the MDA cell line in the presence of 0.5 nM R1881 - cell viability counter screen (AID 1259242); also: nearly all actives have a fitted effect of over 45% in size
In short: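 Live-cell protease activity was measured by CellTiter-Fluor fluorescence after 30 min. Before that, MDA-kb2 MMTV-luciferase cells had 16 hr at 37C without CO2, exposed to test compounds and 0.5 nM R1881 final.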

[20] = molecular target: Androgen receptor (Homo sapiens) (UniProt P10275); assay: qHTS assay to identify small molecule antagonists of the androgen receptor (AR) signaling pathway using the MDA cell line in the presence of 0.5 nM R1881 (AID 1259243); also: nearly all actives have a fitted effect of over 50% in size
Chain of Androgen receptor (Homo sapiens) (P10275 whole entry, looked up): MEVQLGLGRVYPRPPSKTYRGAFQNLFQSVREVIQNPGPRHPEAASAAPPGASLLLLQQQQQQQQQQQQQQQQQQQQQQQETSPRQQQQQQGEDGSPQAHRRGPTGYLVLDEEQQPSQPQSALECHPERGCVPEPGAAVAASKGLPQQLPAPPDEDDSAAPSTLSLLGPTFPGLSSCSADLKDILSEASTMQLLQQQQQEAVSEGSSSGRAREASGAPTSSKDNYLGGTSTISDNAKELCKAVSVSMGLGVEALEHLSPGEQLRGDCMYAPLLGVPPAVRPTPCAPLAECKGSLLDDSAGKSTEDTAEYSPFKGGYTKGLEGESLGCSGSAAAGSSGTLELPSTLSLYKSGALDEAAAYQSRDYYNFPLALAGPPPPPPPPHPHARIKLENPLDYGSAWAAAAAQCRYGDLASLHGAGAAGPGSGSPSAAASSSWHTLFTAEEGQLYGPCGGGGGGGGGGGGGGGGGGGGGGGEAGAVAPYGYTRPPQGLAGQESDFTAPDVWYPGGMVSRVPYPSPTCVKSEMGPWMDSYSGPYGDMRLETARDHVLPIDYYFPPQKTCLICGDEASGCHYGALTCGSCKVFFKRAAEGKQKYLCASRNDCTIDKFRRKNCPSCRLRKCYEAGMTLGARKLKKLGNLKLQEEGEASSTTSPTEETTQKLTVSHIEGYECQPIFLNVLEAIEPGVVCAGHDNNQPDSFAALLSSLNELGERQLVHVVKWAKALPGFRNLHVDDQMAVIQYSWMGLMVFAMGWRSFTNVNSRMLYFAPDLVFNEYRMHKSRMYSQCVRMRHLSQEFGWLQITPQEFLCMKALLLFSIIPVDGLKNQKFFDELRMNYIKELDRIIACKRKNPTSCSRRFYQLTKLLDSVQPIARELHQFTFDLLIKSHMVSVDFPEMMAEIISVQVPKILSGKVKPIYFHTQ
In short: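 Luminescent reporter readout (ONE-Glo, 30 min, room temperature) after 16 hr co-treatment of MDA-kb2 cells with test compounds and 0.5 nM R1881 final, at 37C without CO2. The MMTV-driven luciferase responds to both AR and GR.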
% is scaled to controls: 0 for no effect and ±100 for the full control effect.

CCCCC(CC)COC(=O)CS (centres undefined)
inactive: max response [1] 6.5% | Potency [2] | Potency [3] | Potency [4] | Potency [5] | Potency [6] | Potency [7] | outcome [8] | Potency [9] | outcome [10] | outcome [11] | Potency [12] | Potency [13] | Potency [14] | Potency [15] | Potency [16]
active: Potency [1] 19.5 µM

C=C(C)C(=O)OCCOCCOCCOC(=O)C(=C)C
inactive: max response [1] -0.0416% and 6.25% | Potency [2] | Potency [3] | outcome [17] | Potency [4] | Potency [5] | Potency [6] | Potency [7] | outcome [8] | Potency [9] | outcome [10] | outcome [11] | Potency [12] | Potency [13] | outcome [18] | Potency [14] | Potency [15] | Potency [16] | outcome [19]

OCCOCCOCCO
inactive: max response [1] -0.565% and 3.8% | Potency [2] | Potency [3] | outcome [17] | Potency [4] | Potency [5] | Potency [6] | Potency [7] | outcome [8] | Potency [9] | outcome [10] | outcome [11] | Potency [12] | Potency [13] | outcome [18] | Potency [14] | Potency [15] | Potency [16] | outcome [19] | Potency [20]

CCCCN(CCCC)CCCC
inactive: max response [1] 6% and 4.07% | Potency [2] | Potency [3] | outcome [17] | Potency [4] | Potency [5] | Potency [6] | Potency [7] | outcome [8] | Potency [9] | outcome [10] | outcome [11] | Potency [12] | Potency [13] | outcome [18] | Potency [14] | Potency [15] | Potency [16] | outcome [19]

CCCCCCCCCCCCS
inactive: max response [1] 0.961% and 6.67% | Potency [2] | Potency [3] | outcome [17] | Potency [4] | Potency [5] | Potency [6] | Potency [7] | outcome [8] | Potency [9] | outcome [10] | outcome [11] | Potency [12] | Potency [13] | outcome [18] | Potency [14] | Potency [15] | Potency [16] | outcome [19]

CN(C)CCC(c1ccccc1)c1ccccn1 (centres undefined)
inactive: max response [1] 7.85% and 1.55% | Potency [2] | Potency [3] | outcome [17] | Potency [4] | Potency [5] | Potency [6] | Potency [7] | outcome [8] | Potency [9] | outcome [10] | outcome [11] | Potency [12] | Potency [13] | outcome [18] | Potency [14] | Potency [15] | outcome [19]

OCc1cccnc1
inactive: max response [1] -2.21% and -1.61% | Potency [2] | Potency [3] | outcome [17] | Potency [4] | Potency [5] | Potency [6] | Potency [7] | outcome [8] | Potency [9] | outcome [10] | outcome [11] | Potency [12] | Potency [13] | outcome [18] | Potency [14] | Potency [15] | Potency [16] | outcome [19]

CCCC(C)=O
inactive: max response [1] 3.18% and 6.23% | Potency [2] | Potency [3] | outcome [17] | Potency [4] | Potency [5] | Potency [6] | Potency [7] | outcome [8] | Potency [9] | outcome [10] | outcome [11] | Potency [12] | Potency [13] | outcome [18] | Potency [14] | Potency [15] | Potency [16] | outcome [19]

CCCCCCCCCC
inactive: max response [1] 1.13% and 22.3% | Potency [2] | Potency [3] | outcome [17] | Potency [4] | Potency [5] | Potency [6] | Potency [7] | outcome [8] | Potency [9] | outcome [10] | outcome [11] | Potency [12] | Potency [13] | outcome [18] | Potency [14] | Potency [15] | Potency [16] | outcome [19]

C=CCOC(=O)c1ccccc1C(=O)OCC=C
inactive: max response [1] 6.21% and 2.3% | Potency [2] | Potency [3] | outcome [17] | Potency [4] | Potency [5] | Potency [6] | Potency [7] | outcome [8] | Potency [9] | outcome [10] | outcome [11] | Potency [12] | Potency [13] | outcome [18] | Potency [14] | Potency [15] | Potency [16] | outcome [19]

CC1=CC(=O)NS(=O)(=O)O1
inactive: max response [1] -28.6% and 3.78% | Potency [2] | Potency [3] | outcome [17] | Potency [4] | Potency [5] | Potency [6] | Potency [7] | outcome [8] | Potency [9] | outcome [10] | outcome [11] | Potency [12] | Potency [13] | outcome [18] | Potency [14] | Potency [15] | Potency [16] | outcome [19]

CC(C)CC(=O)CC(C)C
inactive: max response [1] 3.78% and -11.6% | Potency [2] | Potency [3] | outcome [17] | Potency [4] | Potency [5] | Potency [6] | Potency [7] | outcome [8] | Potency [9] | outcome [10] | outcome [11] | Potency [12] | Potency [13] | outcome [18] | Potency [14] | Potency [15]
